Values joined by “and” are separate entries in the source; they are usually repeats but may differ in a detail not shown here. Equal entries are not always repeated.
Tests used:
Type in all cases: functional
[1] = target: Solute carrier family 2, facilitated glucose transporter member 1 (Homo sapiens) (UniProt P11166); assay: ST_JUDE_LEISH: Cytotoxicity at 2uM final concentration against transgenic Leishmania Mexicana promastigotes LmGLUT1 that are glucose transport deficient and complemented with the human glucose transporter GLUT1. Activity is measured by DNA content using SYBR green in vitro
[2] = target: Hexose transporter 1 (Plasmodium falciparum) (UniProt O97467); assay: ST_JUDE_LEISH: Cytotoxicity at 2uM final concentration against transgenic Leishmania Mexicana promastigotes LmPfHT that are glucose transport deficient and complemented with the Plasmodium falciparum hexose transporter. Activity is measured by DNA content using SYBR green in vitro
[3] = target: Glucose transporter (Leishmania mexicana) (UniProt O61059); assay: ST_JUDE_LEISH: Cytotoxicity at 2uM final concentration against transgenic Leishmania Mexicana promastigotes LmGT2 that are glucose transport deficient and complemented with the L. Mexicana glucose transporter 2. Activity is measured by DNA content using SYBR green in vitro

Chain of Solute carrier family 2, facilitated glucose transporter member 1 (Homo sapiens) (P11166 whole entry): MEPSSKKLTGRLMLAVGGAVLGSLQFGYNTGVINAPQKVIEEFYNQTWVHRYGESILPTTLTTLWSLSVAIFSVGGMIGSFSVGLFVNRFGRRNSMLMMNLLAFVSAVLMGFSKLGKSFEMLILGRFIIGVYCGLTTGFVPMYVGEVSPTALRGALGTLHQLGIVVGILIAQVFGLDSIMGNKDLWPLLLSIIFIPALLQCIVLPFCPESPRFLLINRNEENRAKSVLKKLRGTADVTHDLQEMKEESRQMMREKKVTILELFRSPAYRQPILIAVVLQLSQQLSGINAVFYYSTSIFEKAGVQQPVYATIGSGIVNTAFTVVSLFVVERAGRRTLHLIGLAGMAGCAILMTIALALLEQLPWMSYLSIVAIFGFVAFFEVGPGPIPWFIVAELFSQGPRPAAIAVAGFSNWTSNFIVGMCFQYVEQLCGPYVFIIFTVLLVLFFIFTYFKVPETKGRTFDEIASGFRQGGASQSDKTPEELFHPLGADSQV

Structure (SMILES) | inhibition [1] | inhibition [2] | inhibition [3]
COc1ccc(NC(=O)Nc2ccc(C)c(-c3ccc(C(=O)NCCN4CCCC4)cc3)c2)cc1 | -1.56% | -2.24% | -2.87%
CC(=NNC(S)=NCCc1ccccc1)c1ccccn1 | 57.4% | 68% | 23.6%
Cc1ccccc1C(=O)NC(NC(=S)Nc1ccc([N+](=O)[O-])cc1)C(Cl)(Cl)Cl (stereo not drawn) | 0.54% | -1.37% | 0.22%
CC1CCN(CCNC(=O)c2ccc3c(=O)n(Cc4ccc(Cl)cc4)c(=S)[nH]c3c2)CC1 | 1.28% | 2.93% | 1.91%
CCCS(=O)(=O)c1nc(S(=O)(=O)c2ccc(Cl)cc2)c(N2CCCCC2)s1 | 0.14% | 0.19% | -1.01%
Cc1cc(=NN=Cc2ccc(Cl)cc2)c2ccccc2[nH]1 | 4.28% | 6.86% | 3.97%
Cc1noc(C)c1-c1cccc(CNCc2ccc(-c3cccc(-c4nc5cc(C(F)(F)F)ccc5[nH]4)c3)cc2)c1 | -0.48% | 1.3% | 1.67%
CCOc1ccc(OCCCON2C(=N)N=C(N)NC2(C)C)cc1 | 1.93% | 0.06% | 0.05%
Cc1cccn2c(=O)c3cc(C(=O)NCc4cccnc4)c(=N)n(CCc4ccccc4)c3nc12 | 3.35% | 4.08% | 1.6%
CSc1ccc(CN2CCC(CNC(=O)c3cc(-c4ccccc4F)cs3)C2)cc1 (stereo not drawn) | 0.69% | -0.86% | -3.72%
Cc1cc(C(=O)N(Cc2ccc(-c3ccc(CNCCc4ccc(S(C)(=O)=O)cc4)cn3)cc2)C(C)CN(C)C)ccc1[N+](=O)[O-] (stereo not drawn) | 7.26% | 5.46% | 6.55%
Cc1cc(C)c2c(c1)C(=NO)CCN2 | -1.86% | 1.76% | -0.32%
O=C(C=Cc1ccc(Cl)c(Cl)c1)NCCCCCN1CCC(CCNC(=O)c2ccc3c(c2)OCO3)CC1 | 5.94% | 5.12% | 5.57%
Cc1cccc2nc(-c3ccc(-c4cccc(NC(=O)NCc5cccc(F)c5)c4)cc3)[nH]c12 | -0.32% | 0.88% | -1.06%
Cc1ccc(S(=O)(=O)N2CCN(C(=O)c3cc(-c4cccs4)n[nH]3)CC2)c(C)c1 | 2.83% | 2.34% | -0.33%
CCN(CC)CCN(Cc1ccc(-c2ccc(C(F)(F)F)cc2)cc1)C(=O)Cn1c(CCC2CCCCC2)nc(=O)c2ccccc21 | 0.48% | 1.35% | 0.43%
O=C(CCc1c[nH]cn1)Nc1cccc(-c2ccc(-c3nc4cc(F)ccc4[nH]3)s2)c1 | 10.2% | 7.95% | 9.84%
CN1CCN(CCCN(Cc2csc(-c3ccc(CNCc4ccccc4)cc3)n2)C(=O)Nc2cc(Cl)cc(Cl)c2)CC1 | 9.09% | 6.74% | 7.7%
O=C(/C=C/c1ccc(Cl)c(Cl)c1)NCCCCCN1CCCC(CNC(=O)Nc2ccc(C(F)(F)F)cc2)C1 (stereo not drawn) | 4.18% | 3.11% | 1.39%
O=C(Nc1ccc(-c2cccc(-c3nc4cc(F)ccc4[nH]3)c2)cc1)c1cnn2cccnc12 | 2.14% | 3.22% | 0.84%
COc1cc2nc(NCCc3ccccc3)nc(NCc3cnn(C)c3C)c2cc1OC | 9.47% | 8.36% | 7.1%
COc1c(C2CCN(CCCCNC(=O)c3ccc(-c4ccc(Cl)cc4)c(OCCN(C)C)c3)CC2)ccc2c1CCCC2 | 9.22% | 14.4% | 18.8%
N#Cc1ccc2c(c1)CN(C1CCC(NC(=O)c3cc(-c4ccc(Cl)cc4)cs3)CC1)CCC2 (stereo not drawn) | 3.29% | 0.21% | 1.7%
COc1ccccc1N1CCN(c2cccc3c2nc(-c2cncc(C#N)c2)n3CCNCc2ccccc2)CC1 | 9.96% | 7.58% | 6.47%

Structure (SMILES) | inhibition [1] | inhibition [2] | inhibition [3]
NS(=O)(=O)c1cccc(-c2ccc3c(O)ncnc3c2)c1 | 4.08% | 3.82% | 5.44%
CCc1ccc(NC(=O)c2ccc(CN3CCCN(Cc4cccs4)CC3)cc2)cc1 | 13.8% | 12.6% | 14.9%
CC(=NNC(=N)N)c1ccc2ccc3ccccc3c2c1 | 0.27% | 1.38% | 0.74%
CC(C)C[C@H](NC(=O)c1ccc(OCCN2CCOCC2)cc1)C(=O)N[C@H](/C=N/N1CCNC1=O)CCc1ccccc1 | 6.57% | 6.05% | 4.07%
c1ccc2[nH]c(CN(Cc3nc4ccccc4[nH]3)Cc3nc4ccccc4[nH]3)nc2c1 | -2.76% | 1.73% | -0.29%
Cc1cccc2nc(-c3ccc(-c4cccc(CNCCNC(=O)c5ccnn5C)c4)cc3)[nH]c12 | 0.53% | 1.5% | -3.68%
Cc1nn(CC(C)C)c2sc(C(=O)N3CCN(S(=O)(=O)c4ccc(C#N)cc4)CC3)cc12 | 10.3% | 8.28% | 5.07%
COc1ccc(N2CCN(C(CNC(=O)C3CCCCC3)c3ccc4c(c3)OCO4)CC2)cc1 (stereo not drawn) | 3.65% | 4.28% | 4.35%
COc1ccc2nccc([C@@H](O)CN3CCC(NCc4cc5c(F)ccc(F)c5[nH]4)CC3)c2n1 | 87.9% | 86.8% | 87.2%
CN1CCC(N2CCN(Cc3cccc(-c4ccc(-c5nc6cc(F)ccc6[nH]5)cc4)c3)CC2)CC1 | 2.43% | 3.05% | 2.66%
CCOC(=O)CCc1cc(F)c(F)c(OC[C@H](O)CNC(C)(C)C(O)c2ccc3ccccc3c2)c1 (stereo partly drawn) | 0.06% | 0.61% | 0.21%
O=C(Nc1cccc(-c2cccc(-c3nc4ccccc4[nH]3)c2)c1)NC1CC1c1ccccc1 (stereo not drawn) | 6.53% and 2.58% | 5.02% and 2.99% | 5.79% and 7.12%
CCCOc1cc(OCCC)cc(-c2cc(=O)c3ccccc3[nH]2)c1 | 0.94% | 6.37% | 3.56%
CC(NCC(O)Cn1c2ccccc2c2ccccc21)c1ccccc1 (stereo not drawn) | 0.86% | 1.68% | -1.46%
NS(=O)(=O)c1cncc(-c2ccc3nccc(-c4cn[nH]c4)c3n2)c1 | 6.71% | 7.77% | 6.63%
Cc1nc(-c2ccncc2)sc1C(=O)Nc1ccc(Cl)cc1C(=O)Nc1ccc(Cl)cc1 | 3.13% | 3.01% | 2.19%
Cc1cc(C)c(NC(=O)N2CCCN(CCCCCNC(=O)/C=C/c3ccc(Cl)c(Cl)c3)CC2)c(C)c1 | 3.44% | 2.95% | 2.56%
N#Cc1cc([N+](=O)[O-])ccc1-n1nc(-c2cccc(Cl)c2)n(CC2CCCO2)c1=S (stereo not drawn) | 2.07% | 1.3% | -4.52%
Cc1cc(N[C@@H](Cc2ccccc2)C(=O)Nc2ccccc2)nc(NCCc2ccccc2)n1 | 3.8% | 5.68% | 0.11%
CC(=O)c1cccc(NC(=O)C2c3ccccc3C(=O)N(CC(C)C)C2c2cccs2)c1 (stereo not drawn) | -0.21% | 0.13% | 0.19%
COc1ccccc1COc1c(C)nc(N)nc1N | -1.13% | -0.61% | -1.06%
CC(=O)Nc1ccc(Nc2ncc([N+](=O)[O-])c(Nc3ccccc3C(N)=O)n2)cc1 | 3.27% | 1.61% | 1.93%
CCC(CC)N1C(=O)C(c2ccccc2)(c2ccccc2)N=C1N | 1.48% | 3.51% | 1.61%
CCOC(=O)c1c(C)n(-c2ccccc2)c2ccc(O)cc12 | -0.44% | 2.67% | 0.95%

Structure (SMILES) | inhibition [1] | inhibition [2] | inhibition [3]
Cc1ccc(NC(=O)c2ccc3ncccc3c2)cc1OC1CCN(Cc2ccc(F)cc2)C1 (stereo not drawn) | 1.19% | 0.73% | 1.26%
Cc1ccc(C)c2sc(N(CCCn3ccnc3)C(=O)C=Cc3cccs3)nc12 | 1.74% | 2.3% | -1.56%
COc1cccc2c(Oc3ccccc3C)ccnc12 | -0.44% | -1.86% | 0.33%
O=C(NC1CC1)c1ccc(Cn2c(SCc3cccc([N+](=O)[O-])c3)nc3ccccc3c2=O)cc1 | 1.19% | 0.54% | 0.2%
CSc1ccc(CN2CCC(NC(=O)c3ccc(-c4cccc(Cl)c4)s3)CC2)cc1 | 7.55% | 6.28% | 2.36%
Oc1ccc(-c2nc(-c3ccc4oc5ccc(-c6[nH]c(-c7ccc(O)cc7)nc6-c6ccccc6)cc5c4c3)c(-c3ccccc3)[nH]2)cc1 | -2.06% | -1.28% | -0.47%
O=C1COc2ccc(S(=O)(=O)N3CCC[C@@H]3CCN3CCC(c4c[nH]c5cnccc45)CC3)cc2N1 | 0.76% | 0.68% | 2.12%
CC(C)CCN(Cc1cncn1Cc1cccc(C(F)(F)F)c1)C(=O)c1ccccc1C#N | -3.54% | -0.35% | 0.86%
CCOC(=O)c1c[nH]c2c(sc3cc(OC)ccc32)c1=O | -0.83% | -0.51% | -0.47%
CC(C)(C)C(C)(C)Cc1ccc(O)c(CN2CCN(c3ccccc3)CC2)c1 | 0.82% | -0.41% | -0.38%
CCN1CCN(CCNc2c3ccccc3nc3ccccc23)CC1 | 83.5% | 80.6% | 79%
N#Cc1ccccc1C(=O)N(Cc1cncn1Cc1cccc(F)c1)CC1CC1 | 6.38% | 10.2% | 8.88%
CC(C)C[C@H](NC(=O)c1cc2ccccc2s1)C(=O)N[C@H]1CCN(Cc2ccc(OC3CCN(C)C3)c(Cl)c2)C1 (stereo partly drawn) | 1.48% | 2.37% | -0.19%
Fc1ccc(Nc2ccnc3cc(-c4cccc(CNCCN5CCOCC5)c4)ccc23)c(Cl)c1 | 2.04% | 2.83% | 2.84%
Cc1nc2nc(N)nc(N)c2c(C)c1Cc1cccc(F)c1 | 2.65% | 1.14% | 0.65%
CCOC(=O)N1NC(=O)N(c2ccccc2)C1(c1ccccc1)c1ccccc1 | 2.45% | 1.19% | 2.17%
COc1ccc(CNC2Cc3ccccc3C2)cc1-c1ccc(S(=O)(=O)NCCN2CCCC2)s1 | 17.7% | 15.5% | 7.58%
CCOC(=O)c1ccc(NC(=O)N[C@@H](Cc2ccccc2)C(=O)NC2CCN(Cc3ccc(O)c(OC)c3)C2)cc1 (stereo partly drawn) | -2.58% | -1.29% | 3.01%
CC(C)[C@H](NC(=O)c1c(F)cccc1F)C(=O)Nc1ccc(Cc2nc3ccccc3s2)cc1 | 4.82% | 4.54% | 4.17%
O=[N+]([O-])c1ccc2nccnc2c1 | 6.19% | 5.71% | 6.9%
CN1CCN(Cc2nc(-c3ccc4c(Nc5ccc(Oc6ccccc6)cc5)ccnc4c3)cs2)CC1 | 2.66% | 2.64% | 1.74%
CCNc1cc(C(=O)N[C@@H](Cc2ccccc2)[C@H](O)CNC2CCCCC2)cc(N2CCCCS2(=O)=O)c1 | 8.15% | 4.98% | 7.3%
CCOC(=O)c1ccc2[nH]c(-c3ccc(C(=O)NC4CCN(Cc5ccccc5)CC4)s3)nc2c1 | 4.45% | 4.85% | 0.16%

Source: ChEMBL document CHEMBL3433997, “St. Jude Leishmania screening dataset” (2016)
